Source: PubChem BioAssay (National Center for Advancing Translational Sciences (NCATS))
A selection: hits, their analogues and other compounds. The true share with any hit is near 18%.
VDR inhibitor – Inhibitors of the vitamin D receptor (VDR): qHTS. Vitamin D3 receptor (Homo sapiens), P11473. VDR-SRC2-3 peptide fluorescence polarization, 2 h. Potency, µM, for inactives: max response, negative = inhibition, most hits filed as inhibitors. 400,000 tested, 0.93% active. AID 504847, 2011
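Reagent solutions, kept cold and dark, are dispensed first; compounds are then pinned in at 23 nl, plates briefly spun, and incubated 2 h at ambient temperature. Inhibition of VDR–SRC2-3 peptide binding is read by fluorescence polarization.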
PLK1 PBD block – qHTS for Inhibitors of PLK1-PDB (polo-like kinase 1 - polo-box domain): Primary Screen. Serine/threonine-protein kinase PLK1 (Homo sapiens), P53350. Plk1 PBD binding of FITC phosphopeptide, fluorescence polarization. Potency, µM, without a hit: max response, negative = inhibition, actives largely listed as inhibitors. 360,000 tested, 2.8% active. AID 720504, 2013; further: series mostly up to about 57 µM; nearly all actives have a fitted effect of over 65% in size
Target sequence (P53350 whole entry, looked up, the tested form may be a part): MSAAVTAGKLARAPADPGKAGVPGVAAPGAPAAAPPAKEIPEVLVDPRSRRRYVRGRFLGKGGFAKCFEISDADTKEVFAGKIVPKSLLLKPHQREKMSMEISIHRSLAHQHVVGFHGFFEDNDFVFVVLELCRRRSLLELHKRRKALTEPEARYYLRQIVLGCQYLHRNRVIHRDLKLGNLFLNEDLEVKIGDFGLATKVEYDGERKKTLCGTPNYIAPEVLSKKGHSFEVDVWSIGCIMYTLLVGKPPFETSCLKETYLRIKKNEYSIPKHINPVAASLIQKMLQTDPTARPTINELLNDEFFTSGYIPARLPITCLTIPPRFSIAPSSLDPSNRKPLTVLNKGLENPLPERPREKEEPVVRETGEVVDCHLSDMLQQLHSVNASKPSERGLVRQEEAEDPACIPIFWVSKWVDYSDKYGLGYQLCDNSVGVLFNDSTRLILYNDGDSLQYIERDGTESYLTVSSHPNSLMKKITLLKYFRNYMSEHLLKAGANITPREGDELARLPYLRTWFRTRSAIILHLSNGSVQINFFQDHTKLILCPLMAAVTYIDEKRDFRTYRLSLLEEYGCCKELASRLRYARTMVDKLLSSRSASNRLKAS
TDP1 block – qHTS Assay for Inhibitors of Tyrosyl-DNA Phosphodiesterase (TDP1); 350,000 tested, 0.28% active; recombinant TDP1, AlphaScreen DNA substrate cleavage; Potency, µM (doses to about 130 µM), for inactives: at the highest dose activity change, negative = inhibition, usual class: inhibitors; further: nearly all actives have a fitted effect of over 40% in size
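Tdp1 1 nM final; 15 min RT w/ cpd; substrate 15 nM, 5 min; beads 10 ug/ml, 10 min; AlphaScreen read. Neg ctrl: no enzyme.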
GCN5L2 inh – qHTS Assay for Inhibitors of GCN5L2; GCN5L2 HAT assay, ThioGlo1 CoA-SH fluorescence; Potency, µM (titrated, usually from 58.9 µM), for the others: top-dose activity change, negative = inhibition, usual class: inhibitors; 390,000 tested, 0.21% active; Histone acetyltransferase KAT2A (Homo sapiens), Q92830
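Enzyme at 20nM final was mixed with library compounds for 15 min at room temperature. Peptide H3(1-25) at 75uM, acetyl-CoA at 70uM and ThioGlo1 at 50uM were then added. Plates were read immediately and after 20 min (Ex340nm/Em540nm).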
DT40 TDP1 no CPT – qHTS for Inhibitors of human tyrosyl-DNA phosphodiesterase 1 (TDP1): qHTS in cells in absence of CPT. DT40 Tdp1-/- hTDP1 cells, no CPT, ATP luminescence, 48 h. Potency, µM (doses to about 46.2 µM), for inactives: top-dose activity change, negative = growth inhibition, usual class: inhibitors. 420,000 tested, 15% active. AID 686978, 2013; further: nearly all actives have a fitted effect of over 55% in size
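Growth of hTDP1-complemented DT40 Tdp1-knockout cells is measured by ATP luminescence after at least 48 hr compound exposure at 37 °C, with DMSO substituting for the 20 nM CPT used in the parallel screen.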
DT40 TDP1 CPT – qHTS for Inhibitors of human tyrosyl-DNA phosphodiesterase 1 (TDP1): qHTS in cells in presence of CPT | chicken DT40 Tdp1-/-;hTDP1 cells + 20 nM CPT, ATP luminescence, 48 h | Potency, µM (doses to about 46.2 µM), for the others: at the highest dose activity change, negative = growth inhibition, actives largely listed as inhibitors | 420,000 tested, 12% active | AID 686979, 2013; further: nearly all actives have a fitted effect of over 55% in size
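Cell growth measured by CellTiter-Glo luminescence after a minimum 48 h, 37 C compound exposure with 20 nM CPT in Tdp1-knockout DT40 cells stably expressing hTDP1, seeded 400/well; qHTS titration format.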
* = called active by the depositor; ? = inconclusive; . = not tested or not shown; [ ] = another dose, or the depositor's remark. The call rests on the fitted dose curve; in most records, active means well fitted curve in the direction sought with a large enough effect; inconclusive means small, poorly fitted or top-dose-only effect, or another doubt; inactive means no such curve, though single readings can be large; an effect the other way counts as inactive or inconclusive. On the % scale 0 is the no-effect control and ±100 the full control effect; potency means the concentration at half of the fitted maximal effect.

SMILES	VDR inhibitor	PLK1 PBD block	TDP1 block	GCN5L2 inh	DT40 TDP1 no CPT	DT40 TDP1 CPT
O=C(NC1CCCCC1)C(c1ccccc1)N(C(=O)c1csnn1)C1CC1 (centres undefined)	14%	6%	1%	-1%	-19%	0%
CCCn1c2c(c(O)c(C(=O)Nc3nccs3)c1=O)CCCC2	-2%	3%	4%	-3%	?	6%
Clc1ccc2c(c1)C(N1CCNCC1)Cc1ccccc1S2 (centres undefined)	-9%	-10%	7%	3%	23µM*	?
CCOC(=O)Cc1csc(NC(=O)Nc2ccc(F)cc2)n1	-12%	2%	-5%	-4%	18µM*	?
O=c1cc(O)n(C2CCCCCC2)c(=O)[nH]1	?	-19%	.	9%	27%	3%
O=C(CCSCc1ccc(Cl)cc1)N1CCN(c2ccccc2F)CC1	-2%	.	0%	-4%	-5%	-12%
N#Cc1sc(NCc2cccc(Cl)c2)nc1Cl	-6%	-3%	.	2%	?	10%
Nc1ncnc2c1nc(-c1ccccc1)n2C1OC(CO)C(O)C1O (centres undefined)	.	-13%	.	.	-5%	0%
CCOc1ccc(C(=O)Nc2ccc3nc(N4CCN(CC)CC4)cc(C)c3c2)cc1	-3%	-9%	.	0%	26µM*	?
N#CCOc1coc(CN2CCN(c3ccccc3)CC2)cc1=O	18%	2%	0%	-3%	0%	-3%
OCCN1CCN(c2ncnc3c2ncn3[C@H]2CN(Cc3cccs3)C[C@@H](CO)O2)CC1	.	4%	.	.	-1%	?
O=C(OCC#CCSc1nnc(-c2cc3ccccc3cc2O)o1)c1ccc(F)cc1	.	.	-2%	.	.	.
CCCOC(=O)CSC1=C(C#N)C(c2ccc3c(c2)OCO3)CC(=O)N1 (centres undefined)	-6%	-2%	1%	-4%	23µM*	18µM*
COCCCNC(=O)c1ccccc1N(Cc1ccccc1)S(=O)(=O)c1ccc(OC)cc1	10%	-3%	.	0%	21µM*	?
CC(C)c1ccccc1OCC(O)CN1CCN(S(=O)(=O)c2ccc([N+](=O)[O-])cc2)CC1 (centres undefined)	25%	-5%	.	?	8.2µM*	?
CCCOc1ccc(-c2nonc2NC(=O)c2oc3ccc(C)cc3c2C)cc1OCCC	1%	.	-4%	0%	?	9.2µM*
CCCS(=O)(=O)NC(=O)C1(C)CCCN(C(=O)c2cc(C)n(C(C)(C)C)n2)C1 (centres undefined)	.	0%	.	.	-8%	-9%
O=C(O)CSc1nc(-c2ccccc2)c(-c2ccccc2)[nH]1	-7%	-8%	5%	0%	-4%	3%
[O-]C(=C(C(=S)Nc1cccc2ccccc12)[n+]1cccc(CO)c1)c1ccc(Cl)s1	-13%	-16%	.	.	-28%	?
CC(=O)c1cc2c(cc1NC(=O)c1ccccc1C)OCO2	.	.	-3%	2%	.	.
CC1CCCC(C)N1C(=O)COC(=O)C1CCN(S(=O)(=O)c2ccc3c(c2)OCCO3)CC1 (centres undefined)	8%	-3%	-7%[0.505 µM]	-1%	-15%	3%
O=C(N/N=C/c1ccccc1OCc1ccccc1)c1cccnc1	7%	-11%	8%	-7%	29µM*	?
CC(C)C(=O)Nc1nnc2n1CCS2	5%	.	7%	20%	10%	1%
N#Cc1ccc(C23CC4(C2)[C@H](CN(CC2CCCCC2)[C@@H]4c2ccccc2)C3c2ccc(Cl)nc2)cc1 (some centres undefined)	-16%	1%	10%	-25%	15µM*	13µM*
CN(N=O)C(=O)N[C@@H]1[C@@H](O)[C@H](O)[C@@H](CO)O[C@@H]1O	.	.	.	.	-13%[21.1 µM]	-2%[21.1 µM]
SMILES	VDR inhibitor	PLK1 PBD block	TDP1 block	GCN5L2 inh	DT40 TDP1 no CPT	DT40 TDP1 CPT
COc1ccc(CC(=O)Nc2cc(S(=O)(=O)N3CCCCC3)ccc2C)cc1	29%	-2%	-2%	-2%	21µM*	?
CN(CCCS(=O)(=O)[O-])c1ccc(/C=C/c2ccc3ccccc3[n+]2C)cc1	-12%	-9%	.	-17%	?	-15%
O=C(NCCc1csc(-c2ccc(F)cc2)n1)c1c(F)cccc1Cl	15%	.	1%	-5%	?	23µM*
COC(=O)c1sc(S(=O)(=O)NC(C)C(=O)O)c(C(=O)OC)c1C (centres undefined)	6%	-3%	8%	0%	-9%	1%
CCOc1ccc(-c2cc(C(=O)NCCc3ccccc3)c3c(-c4ccc(C)cc4)[nH]nc3n2)cc1	-9%	.	3%	1%	15µM*	12µM*
CC1C(=O)C(C)C(c2cc(Cl)ccc2O)NC1c1cc(Cl)ccc1O (centres undefined)	-3%	-6%	.	-27%	-73%	?
Cc1ccccc1OCC(=O)N(Cc1ccc(N(C)C)cc1)CC1CCCO1 (centres undefined)	4%	.	9%	-4%	21µM*	?
CCOC(=O)C1=C(CSc2nc(CC)c(C)cc2C#N)OC(N)=C(C#N)C1c1ccccc1 (centres undefined)	2%	-22%	1%	-12%	23µM*	3.3µM*
COc1cc(NC(=O)COc2cc3oc(=O)cc(C)c3cc2Cl)cc(OC)c1OC	0%	2%	-2%	-10%	5.8µM*	8.2µM*
Cc1ccc2cc(F)c(F)c(F)c2n1	.	1%	.	.	-2%	4%
O=S(=O)(c1ccc(Cl)cc1)N1CCC(c2nc3ccccc3[nH]2)CC1	-1%	-5%	.	-1%	12µM*	?
COc1ccccc1-c1cnc(C(O)c2ccc(SC)cc2)[nH]1 (centres undefined)	.	5%	.	.	?	29µM*
O=C(CCN1C(=O)/C(=C/c2ccc(F)cc2)SC1=S)NNC(=O)c1cccnc1	-27%	-3%	-2%	-4%	9.2µM*	?
Cc1ccc(Cl)cc1N1CCN(Cc2nc3c(c(=O)[nH]c(=O)n3C)n2CCc2ccccc2)CC1	-8%	7%	3%	-9%	?	16µM*
COc1ccccc1/C=C/c1ccnc2ccccc12	.	.	.	.	14µM*	?
Cc1cc(O)c(C(C)C)cc1N=Cc1ccc(N(C)C)cc1	45µM*	-18%	.	.	5.2µM*	2.9µM*
COc1cccc(C(c2nnnn2Cc2ccccc2)N2CCN(C3CCCC3)CC2)c1OC (centres undefined)	-10%	-7%	-2%	1%	?	?
